# In PubChem BioAssay (NCATS):
# Several values for one entry are separate records, joined by “and”; a condition that tells them apart may be missing. Identical values can stand only once. Records with an inconclusive call do not appear. Activity calls are given as the source filed them. Unless noted, no rule for the calls is given here.
# Legend:
# [1] = qHTS for compounds that reverse cellular toxicity of Amyloid beta (A-beta) peptide in yeast: LOPAC Validation Assay (AID 720559; active = well fitted curve in the direction sought with a large enough effect; an effect the other way counts as inactive or inconclusive;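 also: plate controls were DMSO for no effect and equimolar ferric chloride plus clioquinol rescue for full effect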)
# Method in brief: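 Activity is expressed relative to DMSO and an equimolar ferric chloride/clioquinol mix. Compounds were pinned into medium with A-beta-expressing yeast, grown 48 hr at 30 C, then read by absorbance at 600 nm.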
# [2] = qHTS for Activators of Parkin Expression: LOPAC Validation Assay (NLuc Reporter) (AID 720572; active = well fitted curve in the direction sought with a large enough effect; an effect the other way counts as inactive or inconclusive;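 also: 0% = DMSO and 100% = positive control compound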)
# Method in brief: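 Neuronal line stably carrying a FLuc/NLuc coincidence reporter under the Parkin promoter, seeded 24 h, then dosed in 7-point series for 24 h at 37 C. NLuc luminescence read after FLuc; normalized to DMSO and positive control (100%).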
# [3] = target: T1, Hexokinase-4 (Homo sapiens) + Glucokinase regulatory protein (Homo sapiens) (UniProt P35557+Q14397); assay: qHTS assay for inhibitors of recombinant human GCK-GKRP interaction: Diaphorase-coupled assay (AID 743205; active = well fitted curve in the direction sought with a large enough effect; an effect the other way counts as inactive or inconclusive)
# T1 sequence (P35557 whole entry, looked up): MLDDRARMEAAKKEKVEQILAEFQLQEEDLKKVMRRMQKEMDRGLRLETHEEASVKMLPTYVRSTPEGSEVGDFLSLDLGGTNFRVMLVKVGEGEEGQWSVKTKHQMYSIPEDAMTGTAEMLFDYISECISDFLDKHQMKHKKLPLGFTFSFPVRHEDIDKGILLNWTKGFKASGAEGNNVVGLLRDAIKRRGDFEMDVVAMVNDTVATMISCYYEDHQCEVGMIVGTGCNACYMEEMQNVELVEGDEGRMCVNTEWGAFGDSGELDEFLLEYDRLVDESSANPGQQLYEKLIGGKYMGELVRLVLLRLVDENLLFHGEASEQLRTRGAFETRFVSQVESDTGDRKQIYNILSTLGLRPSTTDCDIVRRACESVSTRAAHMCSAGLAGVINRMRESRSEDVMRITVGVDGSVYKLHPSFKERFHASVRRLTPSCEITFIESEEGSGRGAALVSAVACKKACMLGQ
# T1 sequence (Q14397 whole entry, looked up): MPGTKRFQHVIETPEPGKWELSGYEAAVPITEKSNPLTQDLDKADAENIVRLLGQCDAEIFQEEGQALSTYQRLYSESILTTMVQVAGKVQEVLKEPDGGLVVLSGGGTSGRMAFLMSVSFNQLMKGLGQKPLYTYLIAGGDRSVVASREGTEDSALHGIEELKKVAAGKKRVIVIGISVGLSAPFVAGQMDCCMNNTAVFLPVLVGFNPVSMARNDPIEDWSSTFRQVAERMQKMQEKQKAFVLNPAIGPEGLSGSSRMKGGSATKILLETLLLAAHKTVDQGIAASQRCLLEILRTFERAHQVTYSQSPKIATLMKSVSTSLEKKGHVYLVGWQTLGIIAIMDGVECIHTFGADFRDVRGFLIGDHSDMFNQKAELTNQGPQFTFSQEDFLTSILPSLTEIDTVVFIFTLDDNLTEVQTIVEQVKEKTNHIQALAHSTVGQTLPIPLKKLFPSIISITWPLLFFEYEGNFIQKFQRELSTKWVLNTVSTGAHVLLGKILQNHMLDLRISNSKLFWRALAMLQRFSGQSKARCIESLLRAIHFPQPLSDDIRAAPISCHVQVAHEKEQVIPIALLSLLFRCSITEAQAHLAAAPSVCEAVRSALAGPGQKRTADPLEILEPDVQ
# Method in brief: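 Inhibitors of the GCK–GKRP complex relieve GKRP suppression of GCK, detected through a G6PDH–diaphorase cascade reducing resazurin. Human GST-GCK and FLAG-GKRP are used at 10 nM with 5 mM glucose and 0.4 mM ATP.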
# [4] = qHTS assay for cell viability of HEK293 cells (AID 743288; active = well fitted curve in the direction sought with a large enough effect; an effect the other way counts as inactive or inconclusive; also: potency is read from the fitted curve at half-maximal effect; nearly all actives have a fitted effect of over 50% in size); details: ATP luminescence (CellTiter-Glo), 18 h; max response: stronger effect = lower value
# Method in brief: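 The Tox21 protocol used parental HEK293 cells treated for 18 h at 37 C with compounds delivered by pintool; ATP-coupled luminescence after 30 min at room temperature gave viability.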
# [5] = qHTS assay for cell viability of the p53RE-bla HCT-116 cell line (AID 743292; active = well fitted curve in the direction sought with a large enough effect; an effect the other way counts as inactive or inconclusive; also: potency is read from the fitted curve at half-maximal effect; nearly all actives have a fitted effect of over 55% in size)
# Method in brief: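 ATP-based luminescence, 16 h compound exposure at 37 C, p53RE-bla HCT-116 cells at 4,000/well.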
# [6] = qHTS profiling for inhibitors of Plasmodium falciparum (3D7) proliferation (AID 743322);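 also: infected erythrocytes exposed to compound for 72 h before lysis; 100% = DMSO vehicle wells and 0% = 0.29 µM artemisinin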; details: P. falciparum 3D7 proliferation; at 28.7 µM (top of the series) unless noted
# Method in brief: (§1)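 Erythrocytes infected with P. falciparum (0.3% parasitemia, 2.5% hematocrit) incubated with compounds 72 h at 37 C, 5% CO2. Lysis with saponin/Triton buffer containing SYBR Green I, overnight at room temperature in the dark; DNA fluorescence (485/535 nm) normalised to 0.29 uM artemisinin and DMSO.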
# [7] = qHTS profiling for inhibitors of Plasmodium falciparum (DD2) proliferation (AID 743323); details: lower = more inhibition; at 28.7 µM (top of the series) unless noted
# Method in brief: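 P. falciparum Dd2-infected erythrocytes (0.3% parasitemia, 2.5% hematocrit) exposed 72 h at 37 C, 5% CO2. Lysis with SYBR Green, overnight at room temperature, fluorescence 485/535 nm; normalized to 0.29 uM artemisinin and DMSO.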
# [8] = qHTS profiling for inhibitors of Plasmodium falciparum (HB3) proliferation (AID 743324; active = well fitted curve in the direction sought with a large enough effect; an effect the other way counts as inactive or inconclusive;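 also: 100% = DMSO vehicle wells and 0% = artemisinin-treated control wells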); details: Plasmodium falciparum HB3 blood-stage proliferation; at 28.7 µM (top of the series) unless noted
# Method in brief: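 P. falciparum HB3 grown in erythrocytes (0.3% parasitemia, 2.5% hematocrit final) with compound for 72 h at 37 C, 5% CO2. Parasite DNA detected by SYBR Green after saponin/triton lysis overnight; normalized to 0.29 uM artemisinin and DMSO.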
# [9] = qHTS profiling of the MIPE4 collection as inhibitors of Plasmodium falciparum (3D7) proliferation (AID 743344);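 also: scaled between DMSO vehicle wells and 0.29 µM artemisinin as full inhibition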; details: P. falciparum 3D7 in erythrocytes, SYBR Green DNA fluorescence, 72 h; at 28.5 µM (top of the series) unless noted
# Method in brief: as §1
# [10] = qHTS profiling of the MIPE4 collection as inhibitors of Plasmodium falciparum (DD2) proliferation (AID 743345); details: P. falciparum Dd2 in erythrocytes, SYBR Green DNA, 72 h; at 28.5 µM (top of the series) unless noted
# Method in brief: as §1
# [11] = qHTS profiling of the MIPE4 collection as inhibitors of Plasmodium falciparum (DD2) proliferation (Rep 2) (AID 743346); details: P. falciparum Dd2 in erythrocytes, SYBR Green DNA, 72 h; at 28.5 µM (top of the series) unless noted
# Method in brief: as §1
# [12] = qHTS profiling of the MIPE4 collection as inhibitors of Plasmodium falciparum (HB3) proliferation (AID 743347);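 also: plate controls were DMSO vehicle wells for no effect and artemisinin wells for full effect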; details: P. falciparum HB3 in erythrocytes, SYBR Green DNA, 72 h; at 28.5 µM (top of the series) unless noted
# Method in brief: as §1
# [13] = qHTS Assay for Identifying Gametocytocidal Compounds (AID 743244; active = well fitted curve in the direction sought with a large enough effect; an effect the other way counts as inactive or inconclusive;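 also: % is scaled to controls: 0 for no effect and ±100 for the full control effect; actives lower the fluorescent signal which means gametocytes are killed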); details: P. falciparum 3D7 stage III-V gametocytes, alamarBlue, 72 h; max response: stronger effect = lower value
# Method in brief: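 In this qHTS viability screen, late-stage 3D7 gametocytes are incubated with compound for 72 h, then with alamarBlue for 24 h; reduced resorufin fluorescence marks killing.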
# [14] = target: Arylsulfatase A (Homo sapiens) (UniProt P15289); assay: qHTS screen for enhancers of Arylsulfatase A (ASA1): LOPAC Validation Assay (AID 720538; active = well fitted curve in the direction sought with a large enough effect; an effect the other way counts as inactive or inconclusive; also: 0% is about no effect); details: outcome: dose series up to 57.5 µM
# Arylsulfatase A (Homo sapiens), sequence (P15289 whole entry, looked up): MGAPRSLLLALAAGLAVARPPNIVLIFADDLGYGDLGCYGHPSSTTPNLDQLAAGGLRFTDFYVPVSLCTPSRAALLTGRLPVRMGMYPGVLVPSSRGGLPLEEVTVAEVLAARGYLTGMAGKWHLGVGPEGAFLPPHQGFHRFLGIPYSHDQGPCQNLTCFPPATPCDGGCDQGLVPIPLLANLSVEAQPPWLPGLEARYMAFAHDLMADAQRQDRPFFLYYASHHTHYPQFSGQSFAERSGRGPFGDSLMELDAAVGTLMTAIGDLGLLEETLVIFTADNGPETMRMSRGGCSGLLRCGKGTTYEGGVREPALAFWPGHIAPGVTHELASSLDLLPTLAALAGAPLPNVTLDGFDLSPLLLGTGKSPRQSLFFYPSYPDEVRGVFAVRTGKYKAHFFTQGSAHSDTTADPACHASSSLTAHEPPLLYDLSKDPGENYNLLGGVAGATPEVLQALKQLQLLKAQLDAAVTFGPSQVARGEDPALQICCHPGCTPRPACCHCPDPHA
# Method in brief: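 First, ASA-I179S fibroblasts from an MLD patient adhered for 6 hrs. Next, compounds were added for 48h. Then pNCS substrate (0.5mM final) with lysis buffer reacted 14h at room temperature before NaOH stop and fluorescence measurement.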
# [15] = target: T1, Hexokinase-4 (Homo sapiens) + Glucokinase regulatory protein (Homo sapiens); assay: qHTS assay for inhibitors of recombinant human GCK-GKRP interaction: ADP-Glo assay (AID 743206; active = well fitted curve in the direction sought with a large enough effect; an effect the other way counts as inactive or inconclusive;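 also: plate controls were DMSO plus enzyme for no effect and no enzyme for full effect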)
# Method in brief: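 GST-GCK and FLAG-GKRP (15 nM each in the dispensed mix, with 2 uM S6P) react with 0.4 mM ATP and 5 mM glucose (final) in Hepes pH 7.6 for 60 min at room temperature. ADP is measured by ADP-Glo luminescence.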
# [16] = qHTS for Activators of Parkin Expression: LOPAC Validation Assay (FLuc Reporter) (AID 720573; active = well fitted curve in the direction sought with a large enough effect; an effect the other way counts as inactive or inconclusive;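 also: 0% = DMSO and 100% = positive control compounds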)
# Method in brief: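 A neuronal cell line harbouring FLuc and NLuc reporters behind the Parkin promoter was exposed to compounds for 24 h. Firefly luciferase signal, measured after 10 min with detection reagent, was scaled to DMSO and positive-control wells.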
Structure (SMILES),outcome [1],Potency [2],outcome [3],Potency [4],Potency [5],remaining parasite growth % (stronger effect = lower value) [6],"activity, percent of control [7]","remaining proliferation (% of control), lower = more inhibition [8]","parasite growth, % of DMSO control [9]","parasite growth remaining, % of DMSO control (lower = more inhibition) [10]","parasite growth, % of control (lower = inhibition) [11]","growth, % of control [12]",max response [13],outcome [14],outcome [15],outcome [16]
Cc1cc2c(C(C)C)c(O)c(O)c(C=O)c2c(O)c1-c1c(C)cc2c(C(C)C)c(O)c(O)c(C=O)c2c1O,inactive,inactive,inactive,35.5 µM (active),12.6 µM (active),5.05% and 5.11%,13.9% and 10.5%,-0.222% and 1.83%,8.6%,15%,19.3%,14.8%,–,–,–,–
C[C@@H]1C[C@H]2[C@@H]3CCC4=CC(=O)C=C[C@]4(C)C3(F)[C@@H](O)C[C@]2(C)[C@@]1(O)C(=O)CO (stereo not given in full),–,–,–,–,–,109%,95.7%,85.9%,71.2%,96%,146%,95.5%,2.96% (inactive),–,–,–
N[C@@H]1CONC1=O,–,–,inactive,–,–,–,–,–,398%,120%,80.9%,650%,2.44% (inactive) and 21.1% (inactive),inactive,inactive,–
Cc1ccc(N(CC2=NCCN2)c2cccc(O)c2)cc1,inactive,inactive,inactive,–,–,–,–,–,69.6%,92.8%,57%,95.9%,9.03% (inactive),–,–,inactive
Fc1ccc(Cl)cc1-c1nc(Nc2ccncc2)c2nccnc2n1,–,–,–,–,–,5.45%,25.3%,13.2%,22.1%,37%,30.8%,8.98%,-14.2% (inactive),–,–,–
CNC(=O)c1ccc(N2C(=S)N(c3ccc(C#N)c(C(F)(F)F)c3)C(=O)C2(C)C)cc1F,–,–,–,–,–,87.6%,87.8%,62.8%,53.9%,86.3%,53.7%,41.9%,12% (inactive),–,–,–
CC1(C)SCCN(S(=O)(=O)c2ccc(OCC#CCO)cc2)[C@@H]1C(=O)NO,–,–,–,–,–,107%,104%,81.4%,65.2%,66%,70%,112%,1.92% (inactive),–,–,–
O=C1CCCC2=C1C(c1[nH]ncc1Cl)N=C(Nc1nc3ccccc3o1)N2 (stereo not given),–,–,–,–,–,115%,105%,114%,20.6%,10.9%,8.08%,55.2%,6.89% (inactive),–,–,–
CCOc1ccn(-c2ccc(F)cc2)c(=O)c1C(=O)Nc1ccc(Oc2ccnc(N)c2Cl)c(F)c1,–,–,–,–,–,83.7%,56.6%,36.7%,41.2%,80.4%,36%,73%,18.8% (inactive),–,–,–
N#CC[C@H](C1CCCC1)n1cc(-c2ncnc3[nH]ccc23)cn1,–,–,–,–,–,57.9%,48.8%,18.5%,21.5%,64.4%,55.7%,40.5%,2.34% (inactive),–,–,–
